Source: PubChem BioAssay AID1159580 (chemical genetic matrix, 2015)
Screen size: about 5,500 compounds; about 2,000 (36%) were called active. Inconclusive results (about 18%) are left out. No stated cut-off is given here; in the data, active means normalized growth mostly below about 0.91 (no sharp cut-off); inconclusive means no clear call, values can overlap the other calls; inactive means mostly above about 0.92. The list shows a part of the results.

Assay: chemical genetic growth profiling, strain panel (AID 1159580);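 further: tested at 20 µM; growth read once vehicle control cultures reached saturation at 30 °C; 1 = growth at the plate median or of vehicle wells; lower values mean less growth of the strain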
Details: S. cerevisiae deletion strains, growth OD
[1] = locus YAR019C, strain CDC15, hits give low values
[2] = locus YBL105C, strain PKC1, hits give low values
[3] = locus YBR135W, strain CKS1, hits give low values
[4] = locus YBR136W, strain MEC1, hits give low values
[5] = locus YBR160W, strain CDC28, hits give low values
[6] = locus YDL017W, strain CDC7, hits give low values
[7] = locus YDL028C, strain MPS1, hits give low values
[8] = locus YDL101C, strain DUN1, hits give low values
[9] = locus YDL108W, strain KIN28, hits give low values
[10] = locus YDL132W, strain cdc53, hits give low values
[11] = locus YDL214C, strain PRR2, hits give low values
[12] = locus YDR052C, strain DBF4, hits give low values
[13] = locus YDR054C, strain cdc34, hits give low values
[14] = locus YDR226W, strain ADK1, hits give low values
[15] = locus YDR477W, strain SNF1, hits give low values
[16] = locus YER123W, strain YCK3, hits give low values
[17] = locus YER133W, strain GLC7, hits give low values
[18] = locus YFL009W, strain cdc4, hits give low values
[19] = locus YFL029C, strain CAK1, hits give low values
[20] = locus YFR003C, strain YPI1, hits give low values
[21] = locus YFR019W, strain FAB1, hits give low values
[22] = locus YFR028C, strain CDC14, hits give low values
[23] = locus YGR040W, strain KSS1, hits give low values
[24] = locus YGR052W, strain FMP48, hits give low values
[25] = locus YGR092W, strain DBF2, hits give low values
[26] = locus YHR030C, strain SLT2, hits give low values
[27] = locus YHR079C, strain IRE1, hits give low values
[28] = locus YHR082C, strain KSP1, hits give low values
[29] = locus YHR205W, strain SCH9, hits give low values
[30] = locus YIL147C, strain SLN1, hits give low values
[31] = locus YJL095W, strain BCK1, hits give low values
[32] = locus YJL128C, strain PBS2, hits give low values
[33] = locus YJL157C, strain FAR1, hits give low values
[34] = locus YJR016C, strain ILV3, hits give low values
[35] = locus YJR066W, strain TOR1 (second series), hits give low values
[36] = locus YJR066W, strain TOR1, hits give low values
[37] = locus YKL048C, strain ELM1, hits give low values
[38] = locus YKL067W, strain YNK1, hits give low values
[39] = locus YKL101W, strain HSL1, hits give low values
[40] = locus YKL193C, strain SDS22, hits give low values
[41] = locus YKL203C, strain TOR2, hits give low values
[42] = locus YLR113W, strain HOG1, hits give low values
[43] = locus YLR133W, strain CKI1, hits give low values
[44] = locus YLR403W, strain SFP1, hits give low values
[45] = locus YML070W, strain DAK1, hits give low values
[46] = locus YMR001C, strain CDC5, hits give low values
[47] = locus YMR205C, strain PFK2 (second series), hits give low values
[48] = locus YMR277W, strain FCP1, hits give low values
[49] = locus YNL006W, strain LST8, hits give low values
[50] = locus YNL020C, strain ARK1, hits give low values
[51] = locus YNL161W, strain CBK1, hits give low values
[52] = locus YNL183C, strain NPR1, hits give low values
[53] = locus YNL207W, strain RIO2, hits give low values
[54] = locus YNL222W, strain SSU72, hits give low values
[55] = locus YNL307C, strain MCK1 (second series), hits give low values
[56] = locus YOL078W, strain AVO1, hits give low values
[57] = locus YOL136C, strain PFK27, hits give low values
[58] = locus YOR061W, strain CKA2, hits give low values
[59] = locus YOR119C, strain RIO1, hits give low values
[60] = locus YOR231W, strain MKK1, hits give low values
[61] = locus YOR329C, strain SCD5, hits give low values
[62] = locus YPL031C, strain PHO85, hits give low values
[63] = locus YPL153C, strain RAD53, hits give low values
[64] = locus YPL204W, strain HRR25, hits give low values
[65] = locus YPL209C, strain IPL1, hits give low values
[66] = locus YPL256C, strain CLN2, hits give low values
[67] = locus YPR025C, strain CCL1, hits give low values
[68] = locus YPR106W, strain ISR1, hits give low values
[69] = locus YPR111W, strain DBF20, hits give low values
[70] = strain NNK1, hits give low values
[71] = strain TSCII, hits give low values

Measured: normalized growth

Cc1cc(Br)ccc1-n1c(Sc2c([N+](=O)[O-])cc(C(F)(F)F)cc2[N+](=O)[O-])nc2ccccc2c1=O
active: [42] 0.841
inactive: [1] 0.99 | [2] 0.985 | [3] 0.984 | [4] 0.978 | [5] 0.988 | [6] 0.989 | [7] 0.983 | [8] 0.988 | [9] 0.984 | [10] 0.994 | [11] 0.892 | [12] 0.989 | [13] 0.985 | [14] 0.981 | [15] 0.933 | [16] 0.901 | [17] 0.933 | [18] 0.986 | [19] 0.986 | [20] 0.986 | [21] 0.952 | [22] 0.994 | [23] 0.938 | [24] 0.945 | [25] 0.968 | [26] 0.972 | [27] 0.922 | [28] 0.997 | [29] 0.879 | [30] 0.984 | [31] 0.88 | [32] 0.915 | [33] 0.927 | [34] 0.987 | [35] 0.885 | [36] 1.06 | [37] 0.946 | [38] 0.943 | [39] 0.93 | [40] 0.982 | [41] 1 | [43] 0.95 | [44] 0.961 | [45] 0.923 | [46] 0.981 | [47] 0.939 | [48] 0.982 | [49] 0.981 | [50] 0.943 | [51] 0.982 | [52] 1.02 | [53] 0.999 | [54] 0.983 | [55] 0.932 | [56] 0.984 | [57] 0.926 | [58] 0.937 | [59] 0.998 | [60] 0.955 | [61] 0.988 | [62] 0.923 | [63] 0.917 | [64] 0.928 | [65] 0.99 | [66] 0.943 | [67] 0.983 | [68] 0.968 | [69] 0.972 | [70] 0.968 | [71] 0.993

CC(=O)c1sc(SCCS(=O)(=O)c2ccc(C)cc2)c2c1CC(C)(C)CC2=O
active: [15] 0.643 | [17] 0.267 | [23] 0.675 | [26] 0.498 | [41] 0.635 | [59] 0.653 | [63] 0.622 | [64] 0.653
inactive: [1] 0.984 | [2] 1.01 | [3] 0.984 | [4] 0.98 | [5] 0.98 | [6] 0.992 | [7] 0.98 | [8] 0.969 | [9] 0.97 | [10] 0.978 | [11] 0.926 | [12] 0.935 | [13] 1.01 | [14] 0.962 | [16] 0.914 | [18] 0.973 | [19] 0.986 | [20] 0.97 | [21] 0.932 | [22] 0.97 | [24] 0.947 | [25] 0.963 | [27] 1.08 | [28] 0.987 | [29] 0.958 | [30] 0.979 | [31] 0.589 | [32] 0.982 | [33] 0.943 | [34] 0.985 | [35] 0.82 | [36] 0.995 | [37] 0.859 | [38] 0.936 | [39] 0.926 | [40] 0.98 | [42] 0.912 | [43] 0.931 | [44] 0.828 | [45] 0.948 | [46] 0.983 | [47] 0.923 | [48] 0.964 | [49] 0.967 | [50] 0.935 | [51] 0.973 | [52] 0.962 | [53] 1 | [54] 0.967 | [55] 0.913 | [56] 0.972 | [57] 0.896 | [58] 0.941 | [60] 0.94 | [61] 0.979 | [62] 0.818 | [65] 0.986 | [66] 0.956 | [67] 0.975 | [68] 0.978 | [69] 0.963 | [70] 0.991 | [71] 0.967
